Assay outcomes (PubChem BioAssay)
An excerpt weighted towards active compounds, which were near 7.9% of everything screened.
HCMV inh: blocks human cytomegalovirus replication; AID 1259415; HFF cells, HCMV-luciferase reporter, 72 h; stronger effect = lower value; hit rate 4.5% among 410,000; activity change, negative = inhibition, % at 57.5 µM; in the data active = activity change below about -60%; inconclusive = no clear call, values can overlap the other calls; inactive = above about -39%
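Human foreskin fibroblasts infected with luciferase-reporter HCMV at MOI 1 PFU/cell, compounds at two doses. Luciferase measured 72 h post infection; normalized to buffer-only basal and Salinomycin (10uM) controls.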
Lassa entry inh: inhibitors of Lassa virus binding or cell entry. Lassa virus pseudotype entry inhibition, cell reporter. Potency, µM (titrated, usually from 37.9 µM), without a hit: at the top dose activity change, negative = inhibition, most hits filed as inhibitors. hit rate 1.2% among 300,000. AID 540256; calls by dose curve; tested in HEK293 cells; also: potency is read from the fitted curve at half-maximal effect; nearly all actives have a fitted effect of over 50% in size
Marburg entry inh: Marburg virus entry inhibition; hit rate 1.8% among 300,000; Marburg virus pseudotyped entry inhibition, cell reporter; Potency, µM (series often up to 37.8 µM), for the others: at the highest dose activity change, negative = inhibition, most hits filed as inhibitors; calls by dose curve; tested in HEK293 cells; also: potency is read from the fitted curve at half-maximal effect
FMDV inh: antivirals against foot and mouth disease virus. FMDV antiviral cell-based qHTS. Potency, µM (series often up to 57.9 µM), for the others: at the highest dose activity change, negative = inhibition, hits mostly inhibitors. hit rate 1.2% among 410,000; calls by dose curve; tested in HEK293T cells; also: read-out not given here; potency is read from the fitted curve at half-maximal effect; nearly all actives have a fitted effect of over 45% in size
HCV inh: HCV inhibition; Potency, µM (titrated, usually from 41.8 µM), for the others: at the top dose activity change, negative = inhibition, actives largely listed as inhibitors; hit rate 3.4% among 340,000; AID 651820; Huh7.5.1 HCVcc-Cre infection, luciferase reporter, 44 h; active = well fitted inhibition curve with a large enough effect; inconclusive = small, poorly fitted or top-dose-only effect, or another doubt; inactive = no such curve, though single readings can be large or run the other way; also: potency is read from the fitted curve at half-maximal effect
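Whole-lifecycle infectious HCVcc-Cre system; cells 1,000/well, compound then virus (~0.5 moi) added 4 h after plating, 44 h culture. Luciferase read 15 sec following 15 min substrate incubation, room temp.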
* = called active by the depositor; ? = inconclusive; · = no result given; + = active, no number; [ ] = dose if it differs, or a comment. % is scaled to controls: 0 for no effect and ±100 for the full control effect.

SMILES	HCMV inh	Lassa entry inh	Marburg entry inh	FMDV inh	HCV inh
NS(=O)(=O)c1ccc(CCNc2ncnc3c2cnn3-c2cccc(Cl)c2)cc1	-23	8%[46.1 µM]	·	?	·
Cc1ccc(S(=O)(=O)/C(C#N)=C/c2ccccc2OCc2ccccc2)cc1	-69*	?	?	12%	21%
CCC1=C(CC2NCCc3ccccc32)CC2c3cc(OC)c(OC)cc3CCN2C1 (stereo not drawn)	-100*	?	?	?	?
CCCNC(=O)c1ccc(-n2c(-c3ccccc3)cc3c2CCCCC3)cc1	-87*	-23%[46.1 µM]	·	-4%	·
Fc1ccc(CN2CCN3CCCC3C2C2CCCCC2)cc1F (stereo not drawn)	-6	13µM*	?	?	-27%
O=C(c1ccc2c(c1)N(Cc1ccc(Cl)cc1)C(=O)c1ccccc1S2(=O)=O)N1CCCCCC1	?	-25%[46.1 µM]	?	6%	·
O=C(COc1ccc2oc3c(c2c1)CCCC3)Nc1ccc(Cl)cc1	-31	-4%[46.1 µM]	-2%[46.1 µM]	0%	·
COc1ccc(/C(C)=N/Nc2ccc(C(=O)O)cc2)cc1OC	21	?	?	-15%	4%
Cc1ccc(CNc2cc(-c3nn4c(C)nnc4s3)ccc2C)s1	89	-29%	?	-21%	?
COc1ccccc1NC(=S)NC1CCCCC1	24	?	?	27%	?
CCc1nn(C(C)C(=O)N2CCc3ccccc3C2)c(=O)c2cc3occc3n12 (stereo not drawn)	-15	-15%	-9%	4%	17%
c1ccc(Cn2cnc3ccccc32)cc1	14	?	?	·	?
CO/N=C/C(=N\Nc1ccccc1)C(=O)c1ccccc1	-39	-23%	?	-4%	?
COc1cc(/C=C(\C#N)c2nc3ccccc3[nH]2)ccc1Oc1ccc([N+](=O)[O-])cn1	3	-6%	?	13%	0.89µM*
C=CCNC(=O)/C(C#N)=C/c1ccc(OS(=O)(=O)c2ccc(C)cc2)c(OC)c1	-99*	13µM*	?	20µM*	13%
CCOc1ccc(N2CC(c3nc(-c4cc(OC)c(OC)c(OC)c4)no3)CC2=O)cc1 (stereo not drawn)	13	-3%[46.1 µM]	·	-9%	·
O=C(NCc1cccnc1)c1ccc(COc2ccc(Cl)cc2)cc1	-86*	·	·	-7%	?
COc1ccc2c(Sc3ccccc3)c(C(=O)N3CCC(C)CC3)[nH]c2c1	32	8%[46.1 µM]	3%[46.1 µM]	98%	·
COc1cccc(/C=C(\C#N)C(=O)Nc2ccc(NC(C)=O)cc2)c1OC	39	?	·	8%	·
Cc1c(C(=O)NCC2(N3CCOCC3)CCCCCC2)cnn1-c1nccc(-c2ccccc2F)n1	·	·	·	-24%	·
Cc1ccc(S(=O)(=O)N2CCOCC2)cc1NC(=O)COC(=O)CSc1ccc(Br)cc1C	-96*	3%	4%	2%	10%
CCC(C)NC(=O)Cn1c(=O)n(Cc2ccc(C(=O)NCc3ccccc3OC)cc2)c(=O)c2ccccc21 (stereo not drawn)	-13	-2%[46.1 µM]	?	-14%	·
Cc1ccccc1CNCCCSc1nnnn1-c1ccccc1	-5	-2%[46.1 µM]	9%[46.1 µM]	-9%	·
O=C(Cc1cccc(F)c1)Nc1ccc2c(c1)CCC2	-98*	0%	23%[46.1 µM]	39%	-2%
O=C(NCCc1ccccc1)c1ccc2nccnc2c1	61	2.8µM*	1.3µM*	-36%	-2%
SMILES	HCMV inh	Lassa entry inh	Marburg entry inh	FMDV inh	HCV inh
CCOc1ccc(NS(=O)(=O)c2ccc3c4c(cccc24)C(=O)N3)cc1	-39	?	?	6%	·
CC1CC1C(=O)Nc1cc(S(=O)(=O)N2CCOCC2)ccc1N1CCCC1 (stereo not drawn)	?	-4%	-1%[46.1 µM]	-7%	10µM*
O=C(CCS(=O)(=O)c1cccc2nonc12)Nc1c(F)cccc1F	-19	8%[46.1 µM]	-8%[46.1 µM]	3%	·
Cc1cc(C)n(-c2ccc(C(=O)NCC(=O)Nc3cc(Cl)ccc3Cl)cc2)n1	+	·	·	-19%	-6%
Cc1ccnc(NC(c2ccccc2)c2ccc3cccnc3c2O)c1 (stereo not drawn)	-78*	?	?	-13%	13µM*
C=CCn1c(SCC(=O)c2ccc(O)c(O)c2)nnc1-c1cccc(Cl)c1	23	·	·	-27%	4µM*
